# Source: PubChem BioAssay (The Scripps Research Institute Molecular Screening Center)
# The list is not random: actives were taken first. Their share in the collection is about 2%.
# CHRM4 antagonist: antagonists of human muscarinic M4 receptor (CHRM4); P08173; CHO-hM4 cells, ACh EC80, Fluo-8 calcium fluorescence; inhibition, % at 3 µM; 360,000 compounds, 0.73% hits;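 active = inhibition above its plate's cutoff, the mean inhibition of sample wells plus 3 SD, cut at about 27% in these data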
# Target sequence (P08173 whole entry, looked up): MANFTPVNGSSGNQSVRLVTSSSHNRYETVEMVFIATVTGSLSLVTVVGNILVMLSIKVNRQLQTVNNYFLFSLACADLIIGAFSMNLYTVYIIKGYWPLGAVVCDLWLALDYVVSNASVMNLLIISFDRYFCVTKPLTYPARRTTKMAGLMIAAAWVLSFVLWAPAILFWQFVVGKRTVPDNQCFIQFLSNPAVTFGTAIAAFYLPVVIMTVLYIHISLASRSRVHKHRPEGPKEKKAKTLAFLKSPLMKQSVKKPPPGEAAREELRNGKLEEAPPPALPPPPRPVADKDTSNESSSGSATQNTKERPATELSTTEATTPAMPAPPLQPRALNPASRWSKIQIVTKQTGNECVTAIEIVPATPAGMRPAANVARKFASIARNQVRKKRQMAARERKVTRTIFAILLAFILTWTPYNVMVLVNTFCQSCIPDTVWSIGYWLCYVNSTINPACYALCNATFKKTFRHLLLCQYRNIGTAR
# CHO-K1 Ca antag: nonselective inhibitor or artifact in parental CHO-K1 cells; ATP-induced calcium, Fluo-8 fluorescence; inhibition, % at 3 µM; 360,000 compounds, 0.6% hits; AID 602250;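 active = inhibition above a per-plate cutoff, the plate's mean sample inhibition plus 3 SD, cut at about 24% in these data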
# CHRM4 PAM: CHRM4 positive allosteric modulation. activation, % at 3 µM. 360,000 compounds, 0.4% hits. CHO-K1 hM4/Gqi5, Fluo-8 calcium fluorescence, ACh EC20; 0% = ACh EC20, 100% = maximal ACh;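 active = activation above its plate's cutoff, the mean activation of sample wells plus 3 SD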
# CHO-K1 Ca PAM: counter-screen for M1 PAMs: effect in parental CHO-K1 cells; ATP EC20, Fluo-8 calcium fluorescence; 0% at ATP EC20, 100% at ATP max; activation, % at 3 µM; 360,000 compounds, 0.02% hits; AID 602247;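 active = activation above the run cutoff, the mean activation of all test compounds plus 3 SD, cut at about 40% in these data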;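 note: peak over basal fluorescence ratio in a 140 s read after ATP addition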
# M1 ag parental: M1 agonist counterscreen hit in parental CHO-K1 cells. activation, % at 3 µM. Fluo-8 calcium fluorescence; scaled to maximal ATP response, vehicle zero. 360,000 compounds, 0.48% hits. AID 602248; in the data active = activation above about 15%;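 note: untransfected CHO-K1 host cells lacking M1 receptor as counterscreen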
# M4 ag: CHRM4 agonism in calcium assay. AID 624127. P08173. activation, % at 3 µM. CHO-K1 hM4/Gqi5, Fluo-8 calcium fluorescence; vehicle 0%, full acetylcholine response 100%. 360,000 compounds, 0.14% hits;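 active = activation above the run mean over all test wells plus 3 SD, cut at about 32% in these data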;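 note: peak over basal fluorescence ratio per well then scaled between controls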
# Numbers stand for hits; – = inactive; ! = a repeat was not active.
SMILES,CHRM4 antagonist,CHO-K1 Ca antag,CHRM4 PAM,CHO-K1 Ca PAM,M1 ag parental,M4 ag
NC(=O)c1ccsc1NC(=O)COC(=O)c1ccccc1F,–,–,–,–,–,–
CCOC(=O)CN1c2ccccc2NC(=O)CC1C (centres undefined),–,–,–,43,–,–
COc1ccc(-c2nc3ccccc3c(=O)n2-c2c(C)n(C)n(-c3ccccc3)c2=O)cc1,–,–,–,–,–,–
COc1ccc2c(c1)cc1c(=O)n(CC(=O)NC(C)CCc3ccccc3)nc(C)n12 (centres undefined),–,–,15,–,–,–
Cc1ccc(CC(=O)N2CCN(c3cccc(C(F)(F)F)c3)CC2)cc1,28,–,–,–,–,–
COc1ccc(-c2n[nH]c3c2CN(C(=O)c2ccc(OC)c(OC)c2)CC3)cc1,–,–,–,–,–,–
Cc1ccc(/C=C2\CCC3=C2OC(N)=C(C#N)C3c2ccc(C)cc2)cc1 (centres undefined),30,35,–,–,16,–
CN(C)S(=O)(=O)c1cccc(C(=O)OCC(=O)c2c(N)n(C)c(=O)n(C)c2=O)c1,–,–,–,–,–,–
NC(=O)C1CCN(C(=O)C2CC(=O)N(c3ccc4c(c3)OCCO4)C2)CC1 (centres undefined),–,–,–,–,–,–
Fc1ccc(CCNC(=S)Nc2ccc(F)c(Cl)c2)cc1,–,25.3,–,–,–,–
Cc1cc(C)c(NC(=O)Cn2c([N+](=O)[O-])cnc2C)c(C)c1,–,–,–,–,–,–
Cc1cc(C)n(-c2nnc(C)n2/N=C/c2ccccc2OCc2ccccc2Cl)n1,–,–,–,–,–,–
COc1cc2c(cc1OC)CN(c1nc(CN3CCCCC3)nc3sc4c(c13)CCCC4)CC2,–,–,–,–,20,–
COc1ccc(-c2csc(N(CCCN3CCOCC3)C(=O)c3ccco3)n2)cc1,36,–,–,–,–,–
Cc1cc(C)c(S(C)(=O)=O)c(Oc2cccc(C(F)(F)F)c2)n1,–,–,–,–,–,–
CCOC(=O)C1CCN(S(=O)(=O)c2ccc(OC)c(OC)c2)CC1,–,–,–,–,–,–
COc1ccc(NC(=O)COC(=O)Cc2ccc(-c3ccccc3)cc2)c(OC)c1,–,–,–,46.0,–,–
O=C(Nc1cccc(F)c1)c1c(F)c(F)c(F)c(F)c1F,–,24.1,–,–,–,–
CN(C)S(=O)(=O)c1ccc2oc(SCC(N)=O)nc2c1,–,–,–,–,–,–
COc1ccc(CNC(=O)c2cccc3c(-c4cccnc4)coc23)cc1OC,–,27.7,–,–,15.2,–
CCCCCC1C(=O)C[C@@H]2CCN3C(=O)CCC[C@H]1[C@H]23 (some centres undefined),–,–,–,–,–,–
O=C(O)c1ccc(NCCC2=CCCCC2)c([N+](=O)[O-])c1,–,–,–,–,–,–
Cc1nc2ccccc2n1Cc1ccc(Cl)cc1,–,33,–,–,–,–
CCN1C[C@@H]2[C@@H]3C(=O)N(Cc4ccccc4)C(=O)[C@@H]3[C@](CC)(C1=O)N2C(=O)c1ccc(C(C)(C)C)cc1,–,–,–,–,–,–
CSc1ccc2c(c1)C(N1CCN(C)CC1)Cc1ccccc1S2 (centres undefined),55.1,–,–,–,15.2!,–
SMILES,CHRM4 antagonist,CHO-K1 Ca antag,CHRM4 PAM,CHO-K1 Ca PAM,M1 ag parental,M4 ag
Fc1ccc(C(CCCn2nnc(-c3cccnc3)n2)c2ccc(F)cc2)cc1,29,–,–,–,–,–
CC1=NNC(=O)/C1=C\c1cn(-c2ccccc2)nc1-c1cccs1,60,31,–,–,–,–
CCOC(=O)CP(=O)(c1ccccc1)c1ccccc1,–,–,–,–,–,–
Nc1nc2c(ncn2[C@@H]2O[C@H](CNC(=O)[C@H](N)C3CCCCC3)[C@@H](O)[C@H]2O)c(=O)[nH]1,–,–,–,–,–,–
CC/C(=N\NC(=O)CSc1ncccn1)c1ccc2c(c1)OCCO2,–,26,–,–,–,–
CCOc1ccccc1C(=O)NCC(=O)OCC(=O)c1c(N)n(C)c(=O)n(C)c1=O,–,–,–,–,–,–
